Screening results (PubChem)
rCAG RNA binder: binds r(CAG) RNA repeats. inhibition, % at 3 µM. AID 651821. r(CAG) RNA repeat, TO-PRO-1 dye displacement fluorescence. 1.3% of 370,000 active;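 active means inhibition above the plate cutoff, the mean of all test compounds on that plate plus 3 SD, cut at about 35% in these data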;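 further: higher means more dye released from RNA so lower well fluorescence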
GRIN3A LBD mod: modulates the human NR3A ligand-binding domain. NR3A LBD differential scanning fluorimetry, Tm shift; 0% = protein alone, 100% = glycine-bound protein. Tm shift relative to glycine control, % at 25 µM. 2.5% of 340,000 active. AID 1259313;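 active means melting temperature shift of at least 10% of the positive control shift, at one fixed dose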
NadD block: NadD (S. aureus) enzyme inhibition | purified NadD enzyme, colorimetric absorbance read-out | 0.78% of 360,000 active | inhibition, % at 20 µM; in the data active means inhibition above about 26%
FAS-TE inh: blocks the thioesterase domain of human fatty acid synthase. 0.67% of 360,000 active. AID 602261. P49327. recombinant FAS-TE, OMFH fluorogenic substrate, fluorescence endpoint. inhibition, % at 15 µM;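 active means compounds whose normalised, plate-corrected inhibition of enzyme fluorescence in the single-dose primary screen is 50% or more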
Large screens that a line does not name were inactive. The list is not random: actives were taken first. Their share in the collection is about 4.3%.

CC(C)(C)c1ccc(OCC(=O)N2CCN(C=O)CC2)cc1	GRIN3A LBD mod 18
O=C(NC1CCSC1=O)c1ccc(Oc2ccc(F)cc2)nc1 (stereo unspecified)	none
O=C(c1cnccn1)N1CCCC(N2CCN(c3cccc(Cl)c3)CC2)C1 (stereo unspecified)	none
CCOc1cccc(-c2c(C(=O)N/N=C/c3ccc(C)s3)nnn2-c2nonc2N)c1	GRIN3A LBD mod 21
CC1=Nc2nc(N3CCCCCC3)c(C#N)c3c4c(nc(c23)N1)N(c1ccc2ccccc2c1)C(=O)C4	NadD block 55 (no result: rCAG RNA binder)
COc1cc(/C=C/C(=O)OCC(=O)NCc2ccco2)ccc1OC(F)F	GRIN3A LBD mod 14
COc1cccc(-c2csc(Nc3ccc(Oc4ccccc4)cc3)n2)c1	none (no result: GRIN3A LBD mod)
Cc1cccc(NC(=O)CNC(=O)COC(=O)C2CC2C)c1C (stereo unspecified)	none
CCN1C(=O)[C@H]2[C@@H](c3ccc(C)cc3)N3C(=O)N(c4ccc(OC)cc4)C(=O)[C@@]3(Cc3ccc(Cl)cc3)[C@H]2C1=O	none
Cc1ccc(NC2CCCN(C(=O)CN3C(=O)CSC3=O)C2)cc1C (stereo unspecified)	GRIN3A LBD mod 11
CC(C)=CCC12Oc3cc(O)ccc3C1(O)Oc1cc3c(c(O)c1C2=O)C=CC(C)(C)O3 (stereo unspecified)	GRIN3A LBD mod 12 (no result: rCAG RNA binder, NadD block, FAS-TE inh)
CCCCCCCCCCCCN1[C@@H](CC(=O)O)c2cc(C(F)(F)F)ccc2S1(=O)=O	FAS-TE inh 58
Cc1ccc(OCC(O)Cn2c3ccccc3c3ccccc32)cc1 (stereo unspecified)	GRIN3A LBD mod 12
Cc1sc2nc(COC(=O)CNC(=O)c3ccc(F)cc3Cl)[nH]c(=O)c2c1C	none (no result: GRIN3A LBD mod, NadD block, FAS-TE inh)
CCOc1ccc(Br)cc1C1=CC(=O)C[C@H](c2ccc(OC)cc2)C1	GRIN3A LBD mod 16
COC(=O)[C@]12C[C@H](CC(=O)N3CCSCC3)C(=O)N(Cc3ccc(Cl)cc3Cl)C1=C[C@H](COCc1ccccc1)O[C@@H]2C	none (no result: GRIN3A LBD mod, NadD block, FAS-TE inh)
CCOc1ccc(S(=O)(=O)Nc2cccc(OC)c2)cc1	GRIN3A LBD mod 11
O=C(CCc1c[nH]c2ccccc12)Nc1ccc(Nc2cccnc2)cc1	none (no result: GRIN3A LBD mod, NadD block, FAS-TE inh)
Cc1ccc(NC(=O)Cn2nnc(C(=O)NCc3cccs3)c2N)cc1F	GRIN3A LBD mod 32
COc1ccc(C)cc1NC(=O)C(Sc1nnc2ccccn12)c1ccccc1 (stereo unspecified)	GRIN3A LBD mod 14.8
CCCN=C1N(CC)C[C@@H]2[C@@H]3C(=O)N(Cc4ccccc4)C(=O)[C@@H]3[C@](Cc3ccccc3)(C(=O)OC)N12	GRIN3A LBD mod 13
CCCC1(c2ccccc2)NC(=O)N(CC(=O)Nc2ccc(N3CCOCC3)cc2)C1=O (stereo unspecified)	none
CC1CC(C)CN(CCCNS(=O)(=O)c2cc3c(cc2Br)CCN3C(=O)C2CC2)C1 (stereo unspecified)	none (no result: GRIN3A LBD mod, NadD block, FAS-TE inh)
CCC(CC)CN1CCC(CN2C(=S)NC[C@@H]2Cc2ccccc2)CC1	none (no result: GRIN3A LBD mod, NadD block, FAS-TE inh)
Cc1ccccc1CN1CCCCC(NC(=O)c2ccc3ccccc3c2)C1=O (stereo unspecified)	none (no result: GRIN3A LBD mod, NadD block, FAS-TE inh)
N#Cc1c(-c2ccccc2)cc(-c2ccc(O)cc2)nc1N	GRIN3A LBD mod 15
N/C(Cc1ccc([N+](=O)[O-])cc1)=N\OC(=O)c1ccccc1Br	GRIN3A LBD mod 12
COC(=O)[C@]12C[C@H](CC(=O)N3CCC(c4ccccc4)CC3)C(=O)N(CCc3ccc(OC)c(OC)c3)C1=C[C@H](C1CCCC1)O[C@@H]2C	none (no result: GRIN3A LBD mod, NadD block, FAS-TE inh)
O=C(/C=C/c1cccc([N+](=O)[O-])c1)N1CCOCC1	none
CCOC(=O)c1[nH]c2ccccc2c1NC(C)=O	none
Cc1cccc(/C=N\NC(=O)c2ccc(Cl)cc2)c1O	GRIN3A LBD mod 10
CCCCOc1ccc(CONS(=O)(=O)c2ccc(NC(C)=O)cc2)cc1Cl	GRIN3A LBD mod 28.1
COc1ccc(C(=O)n2cnc(N)n2)cc1	none
CN(C)S(=O)(=O)c1cc(NC(=O)COC(=O)CCSc2ccc(Cl)cc2)ccc1Cl	GRIN3A LBD mod 13
CCc1ccc([C@H]2[C@@H]3C(=O)C[C@@H]4C(=O)N(CC)C(=O)[C@@H]4[C@@H]3CN2S(=O)(=O)c2ccc(C)cc2)cc1	none (no result: GRIN3A LBD mod)
CCOc1cccc(-c2nnc(SCC(=O)Nc3ccc4c(c3)OCO4)n2N)c1	none (no result: GRIN3A LBD mod, NadD block, FAS-TE inh)
CCCCC1(c2ccc(F)cc2)NC(=O)N(CC(=O)Nc2ccc(N3CCOCC3)cc2)C1=O (stereo unspecified)	GRIN3A LBD mod 12
COC(=O)C1CN(Cc2cn(Cc3ccc(Cl)cc3)nn2)CCS(=O)(=O)N1Cc1ccc(F)cc1 (stereo unspecified)	none (no result: GRIN3A LBD mod, NadD block, FAS-TE inh)
C[C@@H]1CCN(C2CC2)S(=O)(=O)c2c(cccc2N2CCC[C@H]2C)O1	none (no result: GRIN3A LBD mod, NadD block, FAS-TE inh)
CNC(=O)c1ccc(NC(=O)/C=C/c2cccc(F)c2)cc1	GRIN3A LBD mod 14
O=C(CN(c1cccc(Cl)c1)S(=O)(=O)c1ccc(Cl)cc1)N1CCc2ccccc2C1	GRIN3A LBD mod 11
CC[C@H](CCC(=O)N(c1ccccc1)c1ccccc1)c1ccc(C)cc1	none (no result: GRIN3A LBD mod, NadD block, FAS-TE inh)
CC(=O)Nc1ccc(NC(=O)c2ccc(NS(=O)(=O)c3cc(C(C)(C)C)ccc3C)cc2)cc1	GRIN3A LBD mod 17
Cc1ccc(C(=O)Nc2cccc([N+](=O)[O-])c2)cc1S(=O)(=O)Nc1cccc(C(=O)O)c1	none
Clc1ccc2scc(CN3CCCCC3)c2c1	GRIN3A LBD mod 16
COC(=O)c1c(C)oc2ccc(N(C(=O)c3ccncc3)S(=O)(=O)c3ccc(C)cc3)cc12	none (no result: rCAG RNA binder)
Cc1cc2cc(CN(CC3CCCO3)C(=S)NCc3ccco3)c(=O)[nH]c2cc1C (stereo unspecified)	GRIN3A LBD mod 13
CCOC(=O)[C@@]12CCCC3=C1N(CCC3)C(=O)[C@H]2CC(=O)N1CCN(C(=O)C2CC2)CC1	none (no result: GRIN3A LBD mod, NadD block, FAS-TE inh)
Cc1cccc(/C=N/NC(=O)Cc2ccc(Cl)cc2)c1O	none
O=c1[nH]c2cc([N+](=O)[O-])ccc2c2ccc([N+](=O)[O-])cc12	GRIN3A LBD mod 13
Cc1ccc(NC(=O)COC(=O)Cc2c[nH]c3ccccc23)cc1F	GRIN3A LBD mod 14
COc1ccc(-n2nc(C(=O)NCC(=O)N3CCN(c4ccccn4)CC3)c3ccccc3c2=O)c(OC)c1	none
COc1ccc(-c2ccc3c(c2)S(=O)(=O)c2cccc(C(=O)N4CCN(c5ccccn5)CC4)c2C3=O)cc1OC	none (no result: GRIN3A LBD mod)
COc1ccc(S(=O)(=O)N2CCc3ccccc3C2)cc1OC	GRIN3A LBD mod 14
CCOC(=O)[C@@]12CN(C(=O)OC(C)(C)C)CC=C1N(Cc1ccc(OC)cc1)C(=O)[C@H]2CC(=O)NCc1cccc2ccccc12	none (no result: GRIN3A LBD mod, NadD block, FAS-TE inh)
Oc1[nH]c2ccc(Br)cc2c1N=NC(=S)Nc1ccc(F)cc1	GRIN3A LBD mod 18
CCCC(=O)Nc1cc2c(cc1C(C)=O)OCCO2	none
O=S(=O)(c1cccs1)N1CCC(c2cn3ccccc3n2)CC1	none (no result: GRIN3A LBD mod, NadD block, FAS-TE inh)
Cc1ccccc1NC(=O)c1c(C)[nH]c(=S)c(C#N)c1-c1ccc(Cl)cc1	none
CC(=O)Nc1nc(S(=O)(=O)c2ccc(C)cc2)c(Cl)s1	none
O=C(COC(=O)C1=COCCO1)Nc1cccc(S(=O)(=O)N2CCOCC2)c1	GRIN3A LBD mod 11
